From PubChem BioAssay
G9a inh: qHTS Assay for Inhibitors of Histone Lysine Methyltransferase G9a; G9a H3K9 monomethylation, AlphaScreen, 2 h; AID 504332, 2011; actives 8.8% (n = 350,000); Potency, µM (doses to about 102 µM), without a hit: at the top dose activity, negative = inhibition, most hits filed as inhibitors; further: on the % scale 0 is the no-effect control and ±100 the full control effect; nearly all actives have a fitted effect of over 75% in size
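AlphaScreen detection with an anti-monomethyl H3K9 antibody quantified product after a 2 h room-temperature reaction containing 500 nM biotinylated H3K9 peptide, 20 µM SAM and 20 nM enzyme, which had been preincubated 15 min with compound.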
L3MBTL1 block: qHTS Assay for the Inhibitors of L3MBTL1; Potency, µM (doses to about 57.1 µM), without a hit: top-dose activity, negative = inhibition, actives largely listed as inhibitors; actives 0.66% (n = 230,000); AlphaScreen L3MBTL1–H3K9me1 peptide binding; further: on the % scale 0 is the no-effect control and ±100 the full control effect; nearly all actives have a fitted effect of over 60% in size
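First, the protein-peptide complex forms for 30 min at room temperature (L3MBTL1 50 nM, biotinylated H3K9me1 peptide 75 nM). Next, compounds are pin-transferred and incubated 30 min. Finally, AlphaScreen beads are added and read after 30 min.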
HP1b binding inh: HTS for Inhibitors of HP1-beta Chromodomain Interactions with Methylated Histone Tails. Chromobox protein homolog 1 (Homo sapiens), P83916. AlphaScreen HP1-beta / biotin-H3K9me3 peptide binding. Potency, µM (top dose mostly 114 µM), inactives show at the top dose activity change, negative = inhibition, most hits filed as inhibitors. actives 0.56% (n = 390,000). AID 540317, 2011; further: nearly all actives have a fitted effect of over 70% in size
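Compound inhibition of the preformed complex between 50 nM HP1-beta and 50 nM biotinylated H3K9me3 peptide was read by AlphaScreen. Buffer was PBS pH 7.4 with 0.01% Tween-20. Incubations ran 30 min at room temperature, with 10 ug/mL donor/acceptor beads.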
JMJD2A Tudor inh: qHTS Assay for Inhibitors of JMJD2A-Tudor Domain | Lysine-specific demethylase 4A (Homo sapiens), O75164 | AlphaScreen JMJD2A-Tudor / H3K4me3 peptide binding | Potency, µM (doses to about 114 µM), inactives show top-dose activity change, negative = inhibition, hits mostly inhibitors | actives 4.4% (n = 390,000); further: on the % scale 0 is the no-effect control and ±100 the full control effect; nearly all actives have a fitted effect of over 50% in size
BAZ2B block: qHTS Assay for Inhibitors of BAZ2B. Bromodomain adjacent to zinc finger domain protein 2B (Homo sapiens), Q9UIF8. AlphaScreen BAZ2B-H3K14Ac peptide displacement. Potency, µM (series often up to 114 µM), without a hit: top-dose activity change, negative = inhibition, most hits filed as inhibitors. actives 4.4% (n = 360,000); further: on the % scale 0 is the no-effect control and ±100 the full control effect; nearly all actives have a fitted effect of over 60% in size
Target sequence (Q9UIF8 whole entry, looked up, the tested form may be a part): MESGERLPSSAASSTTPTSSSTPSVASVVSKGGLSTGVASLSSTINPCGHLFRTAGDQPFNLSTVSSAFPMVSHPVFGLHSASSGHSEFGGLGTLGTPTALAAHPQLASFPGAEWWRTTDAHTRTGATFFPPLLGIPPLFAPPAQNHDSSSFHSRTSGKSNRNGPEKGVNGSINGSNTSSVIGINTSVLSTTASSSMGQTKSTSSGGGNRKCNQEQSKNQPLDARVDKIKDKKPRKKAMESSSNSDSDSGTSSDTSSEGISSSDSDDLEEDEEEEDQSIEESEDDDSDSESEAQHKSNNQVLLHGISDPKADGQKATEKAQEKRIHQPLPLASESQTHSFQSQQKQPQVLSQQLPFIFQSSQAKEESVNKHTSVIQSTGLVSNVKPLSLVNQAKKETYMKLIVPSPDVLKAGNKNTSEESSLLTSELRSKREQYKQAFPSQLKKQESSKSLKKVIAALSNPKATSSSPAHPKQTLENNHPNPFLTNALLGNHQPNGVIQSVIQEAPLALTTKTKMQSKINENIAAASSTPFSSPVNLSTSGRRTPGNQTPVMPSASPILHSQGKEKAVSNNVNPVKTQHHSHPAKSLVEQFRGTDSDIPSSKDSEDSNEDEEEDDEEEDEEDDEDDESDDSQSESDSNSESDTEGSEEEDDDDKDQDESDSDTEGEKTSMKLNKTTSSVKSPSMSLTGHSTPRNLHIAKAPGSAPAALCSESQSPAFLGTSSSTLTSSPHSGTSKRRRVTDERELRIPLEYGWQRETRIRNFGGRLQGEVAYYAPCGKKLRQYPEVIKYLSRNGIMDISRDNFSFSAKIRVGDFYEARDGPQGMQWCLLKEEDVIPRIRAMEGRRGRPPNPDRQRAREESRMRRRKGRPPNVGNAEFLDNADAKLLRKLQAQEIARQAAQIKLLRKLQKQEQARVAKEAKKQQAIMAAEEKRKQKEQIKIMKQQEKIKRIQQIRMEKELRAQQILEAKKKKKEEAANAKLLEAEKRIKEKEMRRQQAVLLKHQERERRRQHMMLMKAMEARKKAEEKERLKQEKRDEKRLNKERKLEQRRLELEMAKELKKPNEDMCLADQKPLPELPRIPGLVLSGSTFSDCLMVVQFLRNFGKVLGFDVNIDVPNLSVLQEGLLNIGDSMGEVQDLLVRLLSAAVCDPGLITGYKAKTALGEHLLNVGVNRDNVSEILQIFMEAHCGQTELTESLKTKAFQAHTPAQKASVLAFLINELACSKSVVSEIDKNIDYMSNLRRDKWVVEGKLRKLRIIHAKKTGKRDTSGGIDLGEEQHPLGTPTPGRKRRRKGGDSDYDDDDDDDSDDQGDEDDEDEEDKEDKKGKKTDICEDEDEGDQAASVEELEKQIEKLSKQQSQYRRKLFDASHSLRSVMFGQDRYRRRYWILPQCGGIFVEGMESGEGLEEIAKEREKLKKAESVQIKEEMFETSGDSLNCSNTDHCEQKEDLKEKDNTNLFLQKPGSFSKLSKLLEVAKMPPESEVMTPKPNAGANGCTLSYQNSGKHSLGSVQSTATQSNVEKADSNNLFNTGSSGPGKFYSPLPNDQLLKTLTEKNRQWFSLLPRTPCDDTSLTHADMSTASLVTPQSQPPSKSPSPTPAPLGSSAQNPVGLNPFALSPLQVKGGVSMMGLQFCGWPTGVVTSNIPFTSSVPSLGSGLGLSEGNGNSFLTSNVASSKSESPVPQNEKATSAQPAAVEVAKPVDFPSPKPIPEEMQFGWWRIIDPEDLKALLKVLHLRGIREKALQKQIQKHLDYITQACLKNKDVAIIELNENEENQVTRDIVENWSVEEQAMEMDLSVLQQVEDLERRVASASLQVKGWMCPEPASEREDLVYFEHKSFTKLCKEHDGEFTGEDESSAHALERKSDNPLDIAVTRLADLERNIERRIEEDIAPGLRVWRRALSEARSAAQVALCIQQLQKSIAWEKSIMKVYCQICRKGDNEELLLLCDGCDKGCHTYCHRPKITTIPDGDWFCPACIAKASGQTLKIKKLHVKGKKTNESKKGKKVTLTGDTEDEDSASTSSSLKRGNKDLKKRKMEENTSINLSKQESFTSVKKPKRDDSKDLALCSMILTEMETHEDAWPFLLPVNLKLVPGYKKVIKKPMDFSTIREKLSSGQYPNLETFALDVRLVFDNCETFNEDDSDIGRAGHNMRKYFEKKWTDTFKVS
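In this displacement format the biotinylated H3(5-23) peptide acetylated at Lys14 serves as ligand at 50 nM, with BAZ2B at 50 nM in PBS pH 7.4 containing 0.01% Tween-20. Donor and acceptor beads are 10 ug/mL final.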
Sfp inh: qHTS Assay for Inhibitors of Bacillus subtilis Sfp phosphopantetheinyl transferase (PPTase); 4'-phosphopantetheinyl transferase ffp (Bacillus subtilis), Q9F4F7; actives 3.5% (n = 310,000); Biochemical Sfp PPTase activity, qHTS; Potency, µM, for the others: largest response in the series, negative = inhibition, usual class: inhibitors;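 further: the enzyme is Sfp with the accession as filed and its product quenches rhodamine fluorescence; 0% = enzyme reaction without inhibitor and -100% = no enzyme wells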
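Buffer: 50 mM Hepes-Na pH 7.6, 10 mM MgCl2, 0.01% Nonidet P-40, 0.01% BSA. Enzyme 15 nM, pre-exposed to compound 15 min; substrates then added and fluorescence change tracked over 30 min.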
Active calls of the source: *; ? = inconclusive; / = no result given; ! = not active in a repeat; [ ] = dose if it differs, or a comment. In the library only some 12% were active in any assay of this set; here they are far more common. The call rests on the fitted dose curve; in most records, active means well fitted curve in the direction sought with a large enough effect; inconclusive means small, poorly fitted or top-dose-only effect, or another doubt; inactive means no such curve, though single readings can be large; an effect the other way counts as inactive or inconclusive. Potency means the concentration at half of the fitted maximal effect.

SMILES	G9a inh	L3MBTL1 block	HP1b binding inh	JMJD2A Tudor inh	BAZ2B block	Sfp inh
COCCCN1CCc2[nH]c(=S)[nH]c(=O)c2C1	35µM*	9%	13%	?	-37%	50µM*
CCOc1ccc2nc(NCCNC(=O)C3CC3)c(C)cc2c1	79µM*	1%	10%	-1%	1%	-1%
Cc1ccc(-c2cc(C(=O)N3CCN(c4ccccc4O)CC3)c3ccccc3n2)cc1	40µM*	-7%	-7%	?	-36%	/
CCOC(=O)C1=C(C)NC(=O)NC1c1ccc(N(C)C)cc1 (centres undefined)	?	-5%	17%	-35%	-2%	13%
O=C(CC1CCCCC1)c1c(O)c2ccccc2oc1=O	-12%[12.7 µM]	4%	26%	16%	1%	17%
COc1ccc(N=CC2CCCCC2=O)c([N+](=O)[O-])c1 (centres undefined)	/	/	45µM*	25µM*	/	/
Oc1c(Br)cc(CNC2CCCCC2)cc1Br	/	/	?	-34%	/	/
C=C1CN(CC(=O)OC)S(=O)(=O)c2ccccc21	-11%[59 µM]	/	-17%	89µM*!	-7%	-15%
C=Cc1cc2c(s1)c1cnn(Cc3ccccc3F)c(=O)c1n2C	/	/	/	-16%	/	/
Cc1ccc(NNC2CC(=O)N(c3cccc(Cl)c3)C2=O)cc1 (centres undefined)	10µM*	?	35%	-33%	?	-3%
O=C(/C=C/c1cccc([N+](=O)[O-])c1)N1CCN(S(=O)(=O)c2cccs2)CC1	-33%	-2%	-27%	-28%	?	11%
CC(O)(C#CCN1CCOCC1)c1ccccc1 (centres undefined)	40µM*	17%	16%	-16%	-2%	20%
O=C(CSC(=S)N1CCCC1)c1cc(Br)cc(Br)c1O	20µM*	/	?	?	40µM*	-102%
O=C(NNC(=S)Nc1ccccc1)c1cccc(Br)c1	50µM*	/	3%	-19%	8%	14%
C=CCOc1ccc(/C=C2\C(=N)N3N=C(S(=O)(=O)CC)SC3=NC2=O)cc1OC	2%[59 µM]	/	11%	-12%	?	19%
Cc1ccc(-n2nc3c(c2NC(=O)CC(C)C)CS(=O)C3)cc1 (centres undefined)	32µM*	-8%	48%	-7%	-10%	-9%
Cc1nn(C)c(C(=O)Nc2cccc(Nc3ccccc3)c2)c1[N+](=O)[O-]	45µM*	/	/	/	50µM*	-8%
Cc1cccc(N2CCN(C(=O)C3CCN(S(=O)(=O)c4cn(C)cn4)CC3)CC2)c1C	11%[59 µM]	/	14%	-11%	-17%	/
COC(=O)c1sccc1NC(=O)c1cccnc1	1%[59 µM]	/	-1%	89µM*	3%	-2%
CC1CCCN(S(=O)(=O)c2ccc(C(=O)Nc3nnc(C4CC4)o3)cc2)C1 (centres undefined)	42%	/	51%	?	35µM*	22%
COc1ccc(CNc2ccnc(-c3ccc(C(=O)N(C)C)cc3)n2)c(OC)c1	-5%[0.501 µM]	/	/	/	/	9%
O=C(Nc1ccccc1F)c1coc(=O)c(Br)c1	10%[59 µM]	/	5%	?	?	1%
COc1ccc(-n2c(C)cc(C(=O)Cn3c(NCCO)nc4ccccc43)c2C)cc1	50µM*	-8%	?	?	50µM*	-21%
Cc1ccc2c(C)c(C(=O)N(Cc3ccc(N(C)C)cc3)C3CCS(=O)(=O)C3)oc2c1 (centres undefined)	/	?	?	25µM*	13µM*	-18%
COc1ccc(N(C(=O)c2ccco2)C(C(=O)NC2CCCC2)c2ccncc2)cc1OC (centres undefined)	71µM*	/	31%	1%	-5%	15%
SMILES	G9a inh	L3MBTL1 block	HP1b binding inh	JMJD2A Tudor inh	BAZ2B block	Sfp inh
CCOc1ccc(CN2CCN(S(=O)(=O)c3ccc(NC(C)=O)cc3)CC2)cc1OC	6.3µM*	-2%	?	22µM*	50µM*	-21%
O=C(NNC(=S)NC(=O)c1ccccc1)c1cccc([N+](=O)[O-])c1	28µM*	/	-14%	-29%	-1%	13%
COc1ccc(C(=O)/C=C/C(=O)N(CC(=O)NCCC(C)C)Cc2cccs2)c(O)c1	-30%	-20%	-16%	-18%	-21%	3.5µM*
Cc1ccc2[nH]c(=O)c(CN(Cc3cccs3)S(=O)(=O)c3ccc4c(c3)OCCO4)cc2c1	1µM*	0%	30%	-10%[57.1 µM]	-9%	3%
Cc1cc(C)c(S(=O)(=O)/N=C2\C=CC(=O)C(Cl)=C2)c(C)c1	7.9µM*	/	?	32µM*	-12%	50µM*
CC(=O)c1c(Cl)nc2cccc3c2c1-c1ccccc1C3=O	28µM*	-1%	4%	-34%	-27%	-7%
Cn1cccc1C(=O)N1CCC[C@@]2(CCN(c3cccc(-c4ccccc4)c3)C2)C1	2%[12.7 µM]	/	/	/	/	4%
C=Cc1ccc(CN2C(=O)c3ccccc3Sc3ccc(C(=O)OCc4ccco4)cc32)cc1	-25%[59 µM]	/	12%[57 µM]	-17%	-24%	/
CCN1C(=NCCOC)N[C@@H](CCc2ccccc2)[C@H](C(=O)OC)[C@H]1C	2%[12.7 µM]	11%	15%	40µM*	4%	19%
CCOC(=O)c1c(C)n(-c2ccc(F)cc2)c2ccc(O)cc12	-11%[2.33 µM]	/	21%	-22%	1%	?
CC(=O)N1c2ccc(S(=O)(=O)NCC3CCC(C(=O)Nc4cccc(C)c4C)CC3)cc2CC1C (centres undefined)	-11%[59 µM]	/	32%	-4%	-31%	/
CN(C)c1ccc(N2C(=NC(=O)C3CCCO3)SC3CS(=O)(=O)CC32)cc1 (centres undefined)	45µM*	/	9%	?	?	-2%
O=C(COc1ccc([N+](=O)[O-])cc1)Nc1cccnc1	?	10%	4%	-6%	0%	18%
CCC(CC)c1nnc(NC(=O)C2CC(=O)N(CCc3ccc(OC)c(OC)c3)C2)s1 (centres undefined)	-5%	5%	12%	-12%	9%	/
O=C1C2C3C=CC(CNS(=O)(=O)c4ccccc4[N+](=O)[O-])(O3)C2C(=O)N1c1ccccc1 (centres undefined)	4.5µM*	0%	?	?	-18%	28µM*
Cc1ccc(C)c(S(=O)(=O)c2nnn3c2nc(N2CCCCC2)c2sccc23)c1	-5%[59 µM]	/	39%	-8%	-13%	/
Fc1ccc(C2=CC(c3ccc(Br)o3)n3ncnc3N2)cc1 (centres undefined)	8.9µM*	-3%	-7%	32µM*	-15%	-101%
